Lmaj promast – reduces viability of Leishmania major promastigotes | resazurin fluorescence viability | inhibition, % at 10 µM | actives 9% (n = 200,000) | AID 1063; in the data active means inhibition above about 50%;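 further: promastigotes grown with compound for 44 hours at 28 °C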
Cl transport mod – modulates chloride dependent transport by human KCC2 | actives 2.2% (n = 190,000) | KCC2 cells, thallium flux FluoZin-2 fluorescence | Q9H2X9 | AID 1456 | B-score of Tl+ flux slope (higher = more flux/activation; lower = inhibition) at 10 µM;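 active means thallium flux slope and its plate-corrected score both differing from the plate sample mean at a set confidence after two filtering rounds, in either direction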;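 further: slope of fluorescence scaled to starting intensity during 10 to 20 s after thallium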
Insulin prom inh – TRM-6 insulin promoter activity inhibition | inhibition, % at 2 µM | AID 1273 | actives 0.9% (n = 130,000) | TRM-6 cells (human fetal islet line), insulin promoter-eGFP reporter, imaging; reporter expression induced with tamoxifen;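 active means inhibition above the mean plus 3 SD, with well images judged a real hit on visual review, cut at about 60% in these data, passing the limit was not always enough; inconclusive means inhibition over the cutoff but images rejected on review; inactive means inhibition not above the cutoff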
WT yeast gro inh – growth inhibition of WT yeast, mitochondrial fusion screen; mitochondrial fusion phenotypic screen, WT strain; AID 1362; actives 2.1% (n = 190,000); inhibition, % at 10 µM; in the data active means inhibition above about 58%; tested in S. cerevisiae
Ins promoter up – MIN6 insulin promoter up-regulation | MIN6 insulin promoter-GFP reporter, high-content imaging; stronger effect = higher value | z-score at 5 µM | actives 0.3% (n = 190,000) | AID 1625;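 active means z-score above 3 at 5 µM with at least 500 cells counted in the well; inconclusive means wells under 500 cells, flagged as cytotoxic or low count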
ROMK primary – modulates human ROMK potassium channel activity; P48048; Tet-inducible ROMK, thallium flux fluorescence; actives lie on both sides; B-score at 10 µM; actives 2% (n = 130,000); AID 1918;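 active means signal ratio slope over the read window, or its plate-corrected B-score, at least 3 SD from the plate mean, either direction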;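 further: B-score of the F/F0 ratio slope over 7 to 12 s after thallium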
ROMK hit retest – confirmation of human ROMK potassium channel modulators; actives 54% (n = 3,000); normalized thallium flux (F/F0 slope) at 10 µM; shares compounds with ROMK primary; AID 1917; ROMK thallium flux, fluorescence ratio; stronger effect = lower value;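 active means Flux at 10 µM at least 3 SD below or above vehicle control mean in one or both replicates; inconclusive means no clear call, values can overlap the other calls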
Each line names hits and unclear results; the compound was inactive in the other large screens (follow-up assays come after a bar, where shown). Shown are actives, neighbours in structure and some others; about 12% of the full set was active somewhere.

CN=C1S/C(=C\c2cn(CC(=O)OC)c3ccccc23)C(=O)N1C	ROMK primary 0.78 (no result: Cl transport mod) | ROMK hit retest inactive
COc1ccc2c(c1OC)C(=O)OC2Nc1nc(-c2cc3ccccc3oc2=O)cs1 (stereo not given)	none (no result: ROMK primary) | ROMK hit retest 0.0403
c1ccc(-c2cn(-c3ccccc3)c3ncnc(N4CCCCC4)c23)cc1	none
COc1cc(C2C(C#N)=C(N)Oc3cc(N(C)C)ccc32)cc2c1OCO2 (stereo not given)	none (no result: ROMK primary) | ROMK hit retest 0.058
CCN(CC)C(=O)CSc1nc2ccccc2c(=O)n1OC(C)C	none
COc1ccccc1N=Cc1c(C)c(C#N)c2[nH]c3ccccc3n2c1=O	ROMK primary -3.27 (no result: Insulin prom inh) | ROMK hit retest 0.0666
CCCn1c(=O)[nH]c(=O)c2c1nc(-c1ccc(OC)c(Br)c1)n2CCOC	none
N#CNC(=Nc1cccc(Cl)c1)Oc1ccccc1	none (no result: Lmaj promast, Insulin prom inh, WT yeast gro inh)
CCCCCC[N+](C)(C)CC/C=C1/c2ccccc2Sc2ccc(Cl)cc21	none (no result: Lmaj promast, Insulin prom inh, WT yeast gro inh, ROMK primary) | ROMK hit retest 0.0452
O=C(CCCCCNc1nc(=S)[nH]c2ccccc12)NCCc1ccccc1	none (no result: Insulin prom inh)
COc1cc(CC(=O)OCC(=O)Nc2sccc2C(N)=O)cc(OC)c1OC	Insulin prom inh 91 | ROMK hit retest 0.062
O=C(CSc1ccc2ccccc2n1)NCc1ccc2c(c1)OCO2	ROMK primary -5.2 (no result: Insulin prom inh) | ROMK hit retest inconclusive
CSc1cccc(CN2CCC(CO)(Cc3cccc(C(F)(F)F)c3)CC2)c1	Lmaj promast 81.3, ROMK primary -3.51 (no result: Insulin prom inh) | ROMK hit retest 0.0628
O=C(O)c1cccnc1Sc1ccc(Cl)cc1	none (no result: Insulin prom inh)
CC(=O)Nc1ccc(S(=O)(=O)Oc2ccc(N3C(=O)C4CCCCC4C3=O)cc2)cc1 (stereo not given)	none
CN1CCN(c2ccc(NC(=O)CN3CCOCC3)cc2F)CC1	none (no result: Insulin prom inh)
CCOC(=O)c1nnc(-c2ccccc2)nc1Oc1ccc(Cl)cc1	none (no result: Cl transport mod, ROMK primary)
COc1ccccc1CN1CN(S(=O)(=O)c2ccccc2)c2nc3ccccc3nc21	none (no result: Lmaj promast, Insulin prom inh, WT yeast gro inh, ROMK primary)
CCOc1ccc(OCCCCN(C)C)cc1	none
CCCS(=O)(=O)N1CCC(C(=O)NC2CCCCC2C)CC1 (stereo not given)	none (no result: Insulin prom inh, ROMK primary)
CCOc1cc(C(=O)Nc2ccc(N3CCOCC3)cc2)cc(Br)c1OC	ROMK primary 3.8 (no result: Ins promoter up) | ROMK hit retest inactive
CC(=O)OCCc1c(C)nc2nc[nH]n2c1=O	none
C=C(c1ccc(OC)cc1)c1ccc(OC)cc1	ROMK primary 1.9 | ROMK hit retest inactive
CC(/C=C1\SC(=S)N(CCCC(=O)Nc2ccc(C(=O)O)cc2)C1=O)=C\c1ccccc1	ROMK primary -2.8 (no result: Ins promoter up) | ROMK hit retest 0.058
C=CCc1cccc(/C=N/n2c(C)nnc2C)c1O	none (no result: ROMK primary)
CCOC(=O)N1CCC(Nc2c(NCCN3CCN(c4ccccc4F)CC3)c(=O)c2=O)CC1	none (no result: Insulin prom inh, ROMK primary)
NNC(=O)C(=O)Nc1ccc(Cl)c(Cl)c1	ROMK primary -12.4 (no result: Lmaj promast, Insulin prom inh, WT yeast gro inh) | ROMK hit retest inactive
Cc1cccc(Oc2ccc(NC(=O)c3ccccc3C(=O)O)cc2)c1C	ROMK primary 1.6 (no result: Insulin prom inh) | ROMK hit retest inactive
CCCCOc1ccccc1C1CC(=O)NC2=C1C(=O)CCC2 (stereo not given)	ROMK primary 4.7 | ROMK hit retest inactive
CSc1nc2sc3c(c2c(=O)n1C)CCCC3	none (no result: ROMK primary)
CCSc1nccc(-c2nn(-c3ccc(C)cc3)ccc2=O)n1	ROMK primary 3.1 (no result: Cl transport mod, Insulin prom inh) | ROMK hit retest inactive
COc1ccccc1NNC(=O)c1cc(C(C)(C)C)nn1Cc1ccccc1	none (no result: Lmaj promast, Insulin prom inh, WT yeast gro inh, ROMK primary) | ROMK hit retest 0.066
COc1cccc(NC(=O)c2cc([N+](=O)[O-])ccc2NCc2cccnc2)c1	ROMK primary -6.7 | ROMK hit retest 0.03
CCCC1(C(=O)OC)NC(c2cccc(F)c2)C2C(=O)N(CC)C(=O)C21 (stereo not given)	none (no result: ROMK primary) | ROMK hit retest inactive
CC(C)c1ccccc1NC(=O)Cn1c(/C=C/c2ccccc2)nc2ccccc21	none (no result: Lmaj promast, Insulin prom inh, WT yeast gro inh, ROMK primary)
CC(=O)c1ccc2c3c(cccc13)CC2	none (no result: ROMK primary)
CCCCc1cc(=O)oc2c(C)c(OCc3nn[nH]n3)ccc12	none (no result: Lmaj promast, Insulin prom inh, WT yeast gro inh, ROMK primary)
CCOC(=O)N1CCN(S(=O)(=O)c2ccc3c(c2)SCC(=O)N3)CC1	ROMK primary -4.29 (no result: Cl transport mod, Insulin prom inh) | ROMK hit retest 0.0611
Cn1c(N2CCOCC2)nc2c1c(=O)n(Cc1ccc(Cl)c(Cl)c1)c(=O)n2C	ROMK primary -3.75 | ROMK hit retest 0.0678
Cc1ccc(-n2cccn2)c(CN2CCC(CO)(CCc3ccccc3)CC2)c1	ROMK primary -3.3 (no result: Insulin prom inh) | ROMK hit retest 0.061
Cc1nc2ccc(NC(=O)c3ccc(S(=O)(=O)N4CCOCC4)cc3)cc2s1	ROMK primary 3.19 (no result: Cl transport mod) | ROMK hit retest inactive
Cc1cccc2cc(C3CC(c4ccco4)=NN3S(C)(=O)=O)c(Cl)nc12 (stereo not given)	none (no result: Lmaj promast, Insulin prom inh, WT yeast gro inh, ROMK primary)
CC1CCN(CCC(=O)Nc2nccs2)CC1	none (no result: Lmaj promast, Insulin prom inh, WT yeast gro inh)
Cc1c(N(C)C(=O)c2ccccc2F)c(=O)n(-c2ccccc2)n1C	none (no result: Insulin prom inh, WT yeast gro inh)
Oc1ccc(N2CCN(Cc3ccc(OCCCN4CCCCC4)cc3)CC2)cc1	none (no result: Insulin prom inh)
CCSc1ncnc2sc3c(c12)CCC3	none
CCOC(=O)CSc1snnc1C	none (no result: Cl transport mod, WT yeast gro inh, Ins promoter up, ROMK primary)
CCNC(=S)NNC(=O)Cn1nc(C)cc1C	none (no result: Insulin prom inh)
CCCCOC(=O)c1ccc(NC(=S)N2CCN(c3ncc4c(=O)c(C(=O)O)cn(CC)c4n3)CC2)cc1	none (no result: Lmaj promast, Insulin prom inh, WT yeast gro inh, Ins promoter up, ROMK primary)
O=S(=O)(c1ccc2ccccc2c1)N(CC1CO1)c1ccccc1 (stereo not given)	none
Cc1ccc2cc(CN(Cc3ccc4c(c3)OCO4)Cc3nnnn3Cc3ccco3)c(=O)[nH]c2c1C	Lmaj promast 68, ROMK primary -4.2 | ROMK hit retest inconclusive
COCCOC(=O)c1c(NC(=O)CN2c3ccccc3CC2C)sc(C(N)=O)c1C (stereo not given)	ROMK primary 2.2 (no result: Insulin prom inh) | ROMK hit retest inconclusive
CCOc1ccc(NC(=O)CSc2nnc(C34CC5CC(CC(C5)C3)C4)n2C)cc1	none (no result: Cl transport mod, ROMK primary)
Cc1cc2cc(C)c3nnc(SCC(=O)NCc4ccco4)n3c2cc1C	none (no result: Cl transport mod, WT yeast gro inh)
Oc1ccccc1N=Cc1c(O)ccc2ccccc12	none (no result: Lmaj promast, Insulin prom inh, WT yeast gro inh, ROMK primary) | ROMK hit retest 0.045
CC(=O)c1ccc2cccc3c2c1N=CN3C	none (no result: Cl transport mod, Ins promoter up, ROMK primary) | ROMK hit retest 0.049
NC(=O)c1sc2nccc(Nc3ccccc3)c2c1N	none (no result: ROMK primary) | ROMK hit retest 0.06
Cc1cccc(N2CCN(CC(O)COc3ccccc3Cl)CC2)c1 (stereo not given)	none (no result: Lmaj promast, Cl transport mod, Insulin prom inh, WT yeast gro inh, ROMK primary)

Screens from PubChem BioAssay.
